About 83,000 compounds went through this panel and 20% of them were active in at least one assay; those are over-represented in the sample as a whole.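 Cells were grown in 96-well plates and exposed to the test compound at a single concentration for 48 hours; results are reported as percent growth, with values below 10 considered active.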 Unmarked numbers belong to inactive results. Activity calls are given as the source filed them.
Legend:
Assay in all cases: NCI-60 one-dose screen, 48 h (100 = growth as untreated, 0 = no growth, -100 = all killed)
Settings in all cases: 10 µM unless noted
DU-145 prostate = test system: DU-145 prostate
K-562 leukemia = test system: K-562 leukemia
MALME-3M melanoma = test system: MALME-3M melanoma
MDA-MB-231 breast = test system: MDA-MB-231 breast
RXF 393 renal = test system: RXF 393 renal
SF-268 CNS = test system: SF-268 CNS
SF-295 CNS = test system: SF-295 CNS
SF-539 CNS = test system: SF-539 CNS
M14 melanoma = test system: M14 melanoma
HCT-15 colon = test system: HCT-15 colon
HT29 colon = test system: HT29 colon
SNB-75 CNS = test system: SNB-75 CNS
SNB-19 CNS = test system: SNB-19 CNS
PC-3 prostate = test system: PC-3 prostate
SK-MEL-5 melanoma = test system: SK-MEL-5 melanoma
UACC-62 melanoma = test system: UACC-62 melanoma
LOX IMVI melanoma = test system: LOX IMVI melanoma
SK-MEL-28 melanoma = test system: SK-MEL-28 melanoma
UACC-257 melanoma = test system: UACC-257 melanoma
U251 CNS = test system: U251 CNS

| SMILES | growth (DU-145 prostate) | growth (K-562 leukemia) | growth (MALME-3M melanoma) | growth (MDA-MB-231 breast) | growth (RXF 393 renal) | growth (SF-268 CNS) | growth (SF-295 CNS) | growth (SF-539 CNS) | growth (M14 melanoma) | growth (HCT-15 colon) | growth (HT29 colon) | growth (SNB-75 CNS) | growth (SNB-19 CNS) | growth (PC-3 prostate) | growth (SK-MEL-5 melanoma) | growth (UACC-62 melanoma) | growth (LOX IMVI melanoma) | growth (SK-MEL-28 melanoma) | growth (UACC-257 melanoma) | growth (U251 CNS) |
| --- | --- | --- | --- | --- | --- | --- | --- | --- | --- | --- | --- | --- | --- | --- | --- | --- | --- | --- | --- | --- |
| N=C1c2nc3n(c2C(=O)c2nc4n(c21)CCCCC4)CCCCC3 | 113% | 102% | 103% | 117% | 102% | 108% | 93.8% | 105% | 108% | 109% | 106% | 105% | 113% | 113% | 88.7% | 110% | 92% | 118% | – | – |
| CN1CCN(CCCOc2ccc3ncnc(Nc4ccc(OCc5cccc(F)c5)c(Cl)c4)c3c2)CC1 | 18.8% | -26.9% (active) | -78.6% (active) | -78.7% (active) | -80.4% (active) | -43% (active) | -57.4% (active) | -88.9% (active) | -83.4% (active) | -50.8% (active) | -49.5% (active) | 65.1% | 3.46% (active) | -18.9% (active) | -98.2% (active) | -57.8% (active) | – | -86.6% (active) | – | – |
| COc1cccc(CCN2C(=O)CCC3=C2CCC3=O)c1 | 114% | 106% | 100% | 78.2% | 112% | 119% | 97.6% | 97.8% | 83.8% | 108% | 106% | 84.4% | 102% | 93.5% | 98.2% | 97.8% | 97.9% | 111% | – | – |
| Cc1ncc(C(=O)Nc2ccc(CN3CCN(C)CC3)c(C(F)(F)F)c2)cc1C#Cc1cncc2ncccc12 | 66.9% | -10.7% (active) | 0.477% (active) | 21.3% | 36.7% | 57.7% | 82.6% | 67% | 5.36% (active) | 48.4% | 32.4% | 74.4% | 107% | 90.6% | 37.5% | 40.7% | 10.8% | 16.3% | – | – |
| CC(=O)/C(=C/c1ccc(Cl)cc1)C(=O)c1ccccc1 | 99.6% | 61.8% | 103% | 96.1% | 100% | 82.8% | 60.2% | 101% | 86% | 79.3% | 78.9% | 81.6% | 91.1% | 68.5% | 94.2% | 82.1% | -43.9% (active) | 95.5% | – | – |
| CCCCCc1c(C)[nH]c(/C=C2\N=C(c3ccc[nH]3)C=C2Oc2ccc(Cl)cc2)c1C | 3.42% [100 µM] (active) | 0.896% [100 µM] (active) | -59.3% [100 µM] (active) | -38.7% [100 µM] (active) | -2.91% [100 µM] (active) | -72.6% [100 µM] (active) | -72.9% [100 µM] (active) | – | -88.5% [100 µM] (active) | -26.6% [100 µM] (active) | 0.582% [100 µM] (active) | -40% [100 µM] (active) | -32.9% [100 µM] (active) | 5.67% [100 µM] (active) | -90% [100 µM] (active) | -83.2% [100 µM] (active) | -69.2% [100 µM] (active) | -52.4% [100 µM] (active) | -25.4% [100 µM] (active) | -94.9% [100 µM] (active) |
| CCCCCCCCCCCCCCCCCC1=NC(C)(CO)CO1 (stereo unspecified) | 102% | 80.7% | 91.5% | 88.8% | 102% | 98.6% | 88.5% | 97.7% | 95.8% | 92.4% | 92.8% | 120% | 101% | 73.4% | – | 86.7% | 98% | 109% | – | – |
| CCCCOP(=O)(OCCCC)C(C(=O)OCC)C(CC(=O)OCC)C(=O)OCC (stereo unspecified) | 122% | 109% | 125% | 100% | 93.4% | 109% | 101% | 91.4% | 114% | 86.4% | – | 59.9% | 100% | 88.6% | 109% | 105% | 109% | 104% | – | – |
| COc1cc(-c2nc3nc4sc(C)c(C)c4c(=O)n3[nH]2)cc(OC)c1OC | 99.7% | 47% | 59.6% | 91.2% | 78.9% | 95.9% | 60.5% | 83.4% | 78.2% | 73.5% | 82.3% | 80.1% | 92.9% | 85.1% | 55.3% | 61.5% | 81.7% | 87.6% | – | – |
| O=C(N/N=C/c1cccc(O)c1O)c1ccccc1 | 33% | 15.6% | 20.4% | 30.6% | 29.7% | 18.4% | -1.63% (active) | 6.6% (active) | 15% | 22.7% | 26.4% | 41% | 35.7% | 28.9% | 0.968% (active) | -9.23% (active) | 7.69% (active) | 30.5% | – | – |
| O=[N+]([O-])c1ccc2[nH]cc(-c3c4ccccc4cc4[nH]c5ccc([N+](=O)[O-])cc5c34)c2c1 | 36.6% | 9.96% (active) | 26.5% | 45.6% | -2.62% (active) | 33.9% | 22.5% | 44% | -3.7% (active) | 19.9% | 13.4% | 16.6% | 47.6% | 17.2% | 23.2% | 28.6% | 21.3% | 28.1% | – | – |
| Oc1c(N=Nc2nn[nH]n2)ccc2ccccc12 | 96.6% | 97.2% | 9.84% (active) | 60.4% | 87.4% | 93.8% | 65.4% | 95.3% | 62.1% | 68.2% | 81.8% | 143% | 92.6% | 67.6% | 38.4% | 77% | 78% | 94.6% | – | – |
| O=C1/C(=C/c2cccc(Cl)c2)CCc2ccccc21 | 106% | 46.4% | 100% | 98.9% | 110% | 99.4% | 85.5% | 103% | 103% | 93.7% | 91.2% | 72.5% | 87.1% | 89.7% | – | 97.7% | 90.9% | 106% | – | – |
| c1cc[n+](Cc2ccnc3ccccc23)cc1 | 117% | 71.3% | 114% | 98.9% | 90.3% | 106% | 95.9% | 89.3% | 101% | 64.3% | – | 53.6% | 103% | 80.8% | 107% | 104% | 90.8% | 104% | – | – |
| O=C1Nc2ccc(Cl)cc2/C1=C/c1cccs1 | 105% | 103% | 95.9% | 70.6% | 94.3% | 88.8% | 94.3% | 85.3% | 101% | 51.9% | 110% | 84.2% | 84.3% | 93.4% | 85.7% | 86% | 86.7% | 113% | – | – |
| O=C(Nc1nc(-c2ccc(Cl)cc2)cs1)c1cc(-c2ccc(Br)cc2)nc2ccc(Cl)cc12 | 55.6% | 25.2% | 44.6% | 37.8% | 98.6% | 31.6% | 91% | 2.4% (active) | -16.8% (active) | 10.8% | 9.1% (active) | 32.7% | 56% | 40.2% | 14% | 42% | 20.3% | 52.9% | – | – |
| N#Cc1ncc(-c2ccc(C(F)(F)F)cc2)c(NC2CCCCCC2)n1 | 60.5% | 13.6% | -49.2% (active) | 56.3% | 36.6% | 39.3% | -29.5% (active) | 74.4% | 22.4% | 57.1% | 19.1% | 49.7% | 35.2% | 4.57% (active) | -6.45% (active) | 13.2% | – | 36.5% | – | – |
| Cc1ccc(-c2c3c(N)nc(-c4ccncc4)nc3nc3c2c(C)nn3-c2ccccc2)cc1 | 32.6% | 28.9% | -2.14% (active) | 21.4% | 45.6% | 37.8% | 95% | 11.3% | 44.3% | 45% | 21.8% | 22.5% | 88.4% | 62.8% | 55.3% | 58.3% | 8.73% (active) | 30.4% | – | – |
| CCCCCCCSc1ncnc2[nH]ncc12 | 89.5% | 88.8% | 120% | 84.4% | 61.2% | 82.3% | – | 87.5% | 109% | 60.8% | 89.3% | 59.3% | 80.9% | 78.8% | 92.4% | 76.6% | – | 106% | 104% | 38.3% |
| COc1cc(NC(C)CCCN)c2nc(C)ccc2c1Oc1ccc(F)cc1 (stereo unspecified) | 99.9% | 35.9% | 71.7% | 61.5% | 69.3% | 80.7% | – | 87.5% | 62.3% | 71.2% | – | 64.6% | 78.8% | 63.9% | – | 81.9% | 51% | 97.8% | 65.7% | 73.2% |
| CCCCCCCCCCNCCSS(=O)(=O)O | 73.3% | 6.77% (active) | 106% | 76.3% | 104% | -35.9% (active) | – | 99.3% | 34.3% | 86.4% | – | 96.1% | 65.9% | 88.7% | – | 4.6% (active) | 20.9% | 51.5% | 101% | 15% |
| NS(=O)(=O)c1ccc(-n2ncc3c(SCc4ccccc4)ncnc32)cc1 | 78.1% | 74.8% | 82.8% | 91.4% | – | 96.2% | 64.7% | 91.6% | 67% | 93.7% | 94.1% | 102% | 93.9% | 90.9% | 79.5% | 92.8% | 92.8% | 107% | 56.6% | 98.3% |
| Cc1ccc(C2=Nc3c(ccc4c(C)c(C)c(=O)oc34)OC2)cc1 | 106% | 95.4% | 104% | 105% | 109% | 108% | 94.3% | – | 103% | 94.4% | 102% | 95.7% | 101% | 88.9% | 101% | 107% | 94.5% | 110% | – | – |
| COc1ccc(-c2nnc3c4[nH]cnc4ncn23)c(OC)c1 | 26.5% | 11.5% | 37.4% | 29% | – | 33% | 20.1% | 14.6% | 10.5% | 29.2% | 19.5% | 39.2% | 96% | 40.7% | 49% | 23.7% | 5.63% (active) | 84.7% | 40.6% | 41.1% |

— PubChem BioAssay (NCI)
